This is part of a sample that, as a whole, favours compounds with a hit. Of some 83,000 tested, about 20% had one in any assay.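 Cell lines were cultured in 96-well plates, exposed to a single compound concentration, and assessed for percent growth 48 hours later.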 Values without a mark were called inactive. Active and inactive are the calls of the source. How the source made its calls: active means growth percent below 10; inactive means the rest.
Legend:
Experiment in all cases: NCI-60 one-dose screen, 48 h (100 = growth as untreated, 0 = no growth, -100 = all killed)
Settings in all cases: 10 µM unless noted
[1] = tested on: DU-145 prostate
[2] = tested on: K-562 leukemia
[3] = tested on: MALME-3M melanoma
[4] = tested on: MDA-MB-231 breast
[5] = tested on: RXF 393 renal
[6] = tested on: SF-268 CNS
[7] = tested on: SF-295 CNS
[8] = tested on: SF-539 CNS
[9] = tested on: UACC-257 melanoma
[10] = tested on: M14 melanoma
[11] = tested on: HCT-15 colon
[12] = tested on: HT29 colon
[13] = tested on: SNB-75 CNS
[14] = tested on: SNB-19 CNS
[15] = tested on: U251 CNS
[16] = tested on: PC-3 prostate
[17] = tested on: SK-MEL-5 melanoma
[18] = tested on: UACC-62 melanoma
[19] = tested on: LOX IMVI melanoma
[20] = tested on: SK-MEL-28 melanoma

| Structure (SMILES) | growth [1] | growth [2] | growth [3] | growth [4] | growth [5] | growth [6] | growth [7] | growth [8] | growth [9] | growth [10] | growth [11] | growth [12] | growth [13] | growth [14] | growth [15] | growth [16] | growth [17] | growth [18] | growth [19] | growth [20] |
| --- | --- | --- | --- | --- | --- | --- | --- | --- | --- | --- | --- | --- | --- | --- | --- | --- | --- | --- | --- | --- |
| COc1ccc(NC(=O)c2ccc(NC3=C(c4ccc(Cl)cc4)C(=O)NC3=O)cc2)cc1 | 91.4% | 79% | 86.9% | 84.8% | 84.4% | 83.8% | 86.8% | 92.4% | 85.9% | 102% | 75.1% | 66.7% | 85.7% | 91.8% | 82.3% | 64.3% | 80.8% | 81.6% | 87.7% | 101% |
| CN1CCN(Cc2ccc(NC(=O)c3cncc(C#Cc4cnc(N)c5ccc(C#N)cc45)c3)cc2C(F)(F)F)CC1 | -7.64% (active) | 0.252% (active) | -72.6% (active) | -81.7% (active) | -90.7% (active) | -69.4% (active) | 38.8% | -57.6% (active) | 6.11% (active) | -83.9% (active) | -82.4% (active) | -32.4% (active) | -20% (active) | 25.8% | 3.03% (active) | 27.4% | -93.2% (active) | -51.8% (active) | -95.8% (active) | -81% (active) |
| N#Cc1nn(-c2ccccn2)c(N)c1C#N | 104% | 94% | 103% | 109% | 127% | 97.2% | 96.2% | 97.2% | 103% | 102% | 102% | 86.4% | 87.3% | 101% | 103% | 95.4% | 104% | 99.1% | 101% | 105% |
| CCOC(=O)/C(=C\c1ccccc1Cl)P(=O)(OCC)OCC | 36% | 28.6% | 71.2% | 71% | 42.8% | 63.2% | 96.7% | 48.2% | 61.9% | 56.6% | 34.4% | 34.7% | 51% | 84.8% | 66.3% | 45.8% | 79.5% | 56.7% | 0.286% (active) | – |
| c1ccc(-c2nc(N3CCNCC3)c3oc(-c4ccccc4)nc3n2)cc1 | -55.4% (active) | 2.28% (active) | -93.9% (active) | -87.1% (active) | -81.4% (active) | -48.8% (active) | -73.6% (active) | -95.9% (active) | 101% | -60.3% (active) | -75.6% (active) | -26.2% (active) | -95.9% (active) | -27.9% (active) | -57% (active) | -27.9% (active) | -93.3% (active) | -82% (active) | -81.9% (active) | -95% (active) |
| C#CCOc1cc(/C=N/Nc2nc(-c3ccc(OC)cc3)cs2)ccc1O | 95.7% | 59.1% | 86.1% | 96.5% | 107% | 94.3% | 84.1% | 93% | 93.2% | 94.2% | 83.1% | 92.6% | 95.5% | 91.9% | 83.8% | 82.2% | 63.7% | 70.8% | 90.9% | – |
| O=S(=O)(c1ccc(NCSc2nc3ccccc3s2)cc1)c1ccc(NCSc2nc3ccccc3s2)cc1 | 106% | 77.3% | 90.5% | 86.4% | 99.1% | 97.5% | 98.6% | 103% | 94.7% | 96.1% | 106% | 87.8% | 81.6% | 95.9% | 90.6% | 64.9% | 97% | 83.5% | 91.1% | 110% |
| O=C(CSc1nnc(-c2cc(-c3ccc(Cl)cc3)nc3ccccc23)n1-c1ccccc1)Nc1ccc(Cl)cc1 | 107% | 85.1% | 107% | 89.7% | 118% | 94% | 99.5% | 111% | 96.2% | 109% | 97% | 104% | 94.2% | 94.5% | 98.7% | 80.3% | 101% | 87.1% | 95.8% | – |
